Values without a mark were called inactive. Active and inactive are the calls of the source. Calls follow the shape of the dose curve; as a rule, active = well fitted curve in the direction sought with a large enough effect in the repeat runs; inconclusive = weak or mixed curves; inactive = flat fitted curve, though single readings scatter.
% is scaled to controls: 0 for no effect and ±100 for the full control effect.

A short description of the experiment: qHTS assay to test for compound auto fluorescence at 590 nm (red) in HEK293 cell free culture (AID 720683). The note with it: cell-free medium autofluorescence, Ex540/Em590 red; series mostly up to 91.3 µM; fluorescence, % of fluorescent control: at the top concentration. The text has this:
U.S. Tox21 Program National Center for Advancing Translational Sciences [NCATS] NIH Chemical Genomics Center [NCGC] U.S. Environmental Protection Agency [EPA] National Institutes of Environmental Health Sciences [NIEHS] National Toxicology Program [NTP] U.S. Food and Drug Administration [FDA] Tox21 Assay Overview: Compound auto fluorescence often interferes with screening of the compound library against various biological targets and signaling pathways. Some of these compounds may have fluorophoric properties. Such properties may interfere with the assay outputs resulting in false positives and/or negatives. To decrease such complications and ensure the compound activities are relevant in terms of biological response, the Tox21 10K compound library was screened for auto fluorescence. From the fluorophores used as reporter signals in our screening assays, the auto fluorescence equivalencies of compounds against three fluorophores have been evaluated: Triamterene, Fluorescein and Rose Bengal sodium for blue, green and red fluorescence, respectively. The fluorescence intensities were measured using Excitation/Emission wavelengths at 405/460nm, 485/535nm and 540/590nm for blue, green and red labels, respectively. This assay includes the red fluorescence data.
Tox21 Assay Protocol Summary: 5 uL of culture medium (DMEM containing 10% FBS) per well was dispensed into black wall/clear bottom 1536-well plates using a Multidrop Combi Dispenser (ThermoFisher Scientific, Waltham, MA). After 23 nL compound or DMSO vehicle was transferred into assay plate by a pintool work station (Kalypsys, San Diego, CA), fluorescence intensities in the assay plates were measured by an Envision (PerkinElmer, Shelton, CT) plate reader using three labels for measuring blue, green and red fluorescence at […] 460, 535 and 590nm respectively.
A general note: Quantitative high-throughput screening tests each substance at several concentrations.
As for `O=C(O)C(Cl)(Cl)Br`, the “fluorescence, % of fluorescent control” value was 0.0253%. On the same count and under the same terms, in the case of `C=CC(=O)OCC` it was -0.194% [at 95.7 µM]; in that of `NC(=S)c1c(Cl)cccc1Cl`, 0.0953%; in that of `C=CC(C)(CCC=C(C)C)OC(=O)c1ccccc1N` (stereo not given), 0.0435%. For the compound `CCCN(CCOc1c(Cl)cc(Cl)cc1Cl)C(=O)n1ccnc1`, the compound was called inactive. Regarding `N#CC(C#N)=C(C#N)C#N`, the “fluorescence, % of fluorescent control” value was -0.065% [at 95.7 µM]. On to `Cc1cccc(C)c1NC1=NCCCS1`, for which the “fluorescence, % of fluorescent control” value was 0.136% [at 46 µM]. Turning to `C[C@H]1[C@@H]2Cc3ccc(O)cc3[C@@]1(C)CCN2C`, the “fluorescence, % of fluorescent control” value is -0.482% [at 203 µM]. Still for that read-out and setting: for `OCCSSCCO` the value was -0.126%; for `NNCCO`, -0.0232%. Same read-out and setting: for `CC(Cc1ccccc1)NCc1ccccc1Cl` (stereo not given) the value was -0.0485% [at 46 µM]. Still for that read-out and setting: for `C=CCN1C[C@H](C)N([C@H](c2ccc(C(=O)N(CC)CC)cc2)c2cccc(OC)c2)C[C@H]1C` the value was 0.26% [at 46 µM]; for `COC1=CC(=O)O[C@@H](/C=C/c2ccc3c(c2)OCO3)C1`, -0.008%. For the compound `COP(=O)(OC)OC(Br)C(Cl)(Cl)Br` (stereo not given), the call was inactive. In the case of `OC[P+](CO)(CO)CO`, the call was inactive. As to `O=C(NCNC(=O)NC1C(=O)NC(=O)N1CO)NC1C(=O)NC(=O)N1CO` (stereo not given), the result was inactive. For the compound `CCSCc1ccccc1OC(=O)NC`, the “fluorescence, % of fluorescent control” value is 0.0216%. `CCC[N+](CCC)(CCC)CCC`: the “fluorescence, % of fluorescent control” value was -0.176%.

In the case of `CCCC[N+]1(C)[C@@H]2CC(OC(=O)[C@H](CO)c3ccccc3)C[C@H]1[C@@H]1O[C@@H]12` (stereo not given in full), the “fluorescence, % of fluorescent control” value is -0.0447% [at 46 µM]. On the same count and under the same terms, in the case of `CC(Oc1cccc(Cl)c1)C(=O)O` (stereo not given) it was -0.436%; in that of `O=C=NC1CCCCC1`, -0.0024%.

As to `CCCCCCCCCCCC[N+](C)(C)CCOc1ccccc1`, the result was inactive. Consider `C=C(Cl)Cl`, for which the “fluorescence, % of fluorescent control” value is -0.466% [at 95.7 µM]. On to `C[C@@H]1C[C@@H]([C@H](O)CC2CC(=O)NC(=O)C2)C(=O)[C@@H](C)C1`, for which the result was inactive.

Turning to `CC(C)(C#N)C(C)(C)C#N`, the “fluorescence, % of fluorescent control” value was 0.0882% [at 95.7 µM]. As to `CCOP(=S)(OCC)SCSc1cc(Cl)ccc1Cl`, the “fluorescence, % of fluorescent control” value was 0.0249%. As to `CN(C)c1ccc(N=O)cc1`, the call was inactive.

With `CCCCC1C(=O)NC(=O)N(C2CCCCC2)C1=O` (stereo not given), the “fluorescence, % of fluorescent control” value is -0.387% [at 46 µM]. With `O=C(Cc1ccccc1)c1ccccc1`, the “fluorescence, % of fluorescent control” value is 0.229%. For the compound `NCCc1cc(O)c(O)cc1O`, the “fluorescence, % of fluorescent control” value is 1.02% [at 46 µM]. Same read-out and setting: in the case of `CC(C)c1ccc(NC(=O)N(C)C)cc1` it was 0.0198%. On the same count and under the same terms, in the case of `Cc1ccc2c(C)cccc2c1` it was -0.442%. Consider `O=C(CCl)CCl`, for which the result was inactive.

Regarding `CCCN(CCC)C(=O)Cc1c(-c2ccc(Cl)cc2)nc2ccc(Cl)cn12`, the “fluorescence, % of fluorescent control” value was 0.0242% [at 46 µM]. Same read-out and setting: in the case of `ClCc1ccccc1Cl` it was 0.0531% [at 95.7 µM]; in that of `Clc1ccccc1`, -0.026%. For the compound `Nc1cccc2ccccc12`, the result was inactive. Regarding `CC(C)(C)OOC(C)(C)CCC(C)(C)OOC(C)(C)C`, the “fluorescence, % of fluorescent control” value was -0.0928%.

For `CCOC(=O)NC(O)C(Cl)(Cl)Cl` (stereo not given), the “fluorescence, % of fluorescent control” value is 0.0424% [at 46 µM]. Same read-out and setting: for `C[N+](C)(C)CCOC(=O)C(O)(c1ccccc1)c1ccccc1` the value was -0.653% [at 46 µM].

Source of the values: PubChem BioAssay (Tox21).
